The conditions of assay [1]: Ebola virus entry assay, green fluorescence channel.
The conditions of assay [2]: Ebola virus entry assay, blue channel fluorescence.
For assay [3] the following is noted: Ebola virus entry assay, green fluorescence channel. The source holds these as a separate data set.
The conditions of assay [4]: Ebola virus entry assay, ratio channel readout.
The conditions of assay [5]: Ebola virus entry assay, ratio channel.
For assay [6] the following is noted: Ebola virus entry assay, green channel fluorescence.
For assay [7] the following is noted: Ebola virus entry assay, blue channel fluorescence. The source holds these as a separate data set.
The conditions of assay [8]: Ebola virus entry assay, reporter ratio channel.
The conditions of assay [9]: Ebola virus entry assay, blue channel (ratio component).
The conditions of assay [10]: Ebola virus entry assay, blue channel fluorescence. The source holds these as a separate data set.
Where [11] appears, read: AC50: Channel type: primary unless noted, outcome: Channel type: primary unless noted.

SMILES strings stand for the structures. Several values for one entry are separate records, joined by “and”; a condition that tells them apart may be missing. Equal entries are not always repeated. Values without a mark were called inactive. For part of these data: Entries with a potency or affinity are not part of this list. Activity calls are given as the source filed them.
For efficacy in this document: 0% is about no effect.

Regarding `CO/N=C1\CN(c2nc3c(cc2F)c(=O)c(C(=O)O)cn3C2CC2)CC1CN` (stereo unspecified), in assay [1], the efficacy was -13.2%. Also, the compound was called inactive in assay [2], in assay [3], in assay [4], in assay [5], in [6] and in assay [7]. Further, the result in [8] (setting [11]) and in assay [9] was inactive.
For `CCCCS(=O)(=O)N[C@@H](Cc1ccc(OCCCCC2CCNCC2)cc1)C(=O)O`, the efficacy in assay [1] is 9.81%. Also, the call in assay [2], in [3], in [4], in [6], in assay [7] and in assay [8] (setting [11]) was inactive. Also, the outcome in [9] was inactive.
Take `CN(N=O)C(=O)N[C@@H]1[C@@H](O)[C@H](O)[C@@H](CO)O[C@@H]1O`: the efficacy in assay [1] was -17.3%. Further, the call in [2], in [3], in [4], in [5], in [6] and in assay [7] was inactive. Moreover, the outcome in assay [8] (setting [11]) and in assay [9] was inactive.
Turning to `C[C@]12CC[C@@H]3c4ccc(O)cc4C[C@@H](CCCCCCCCCS(=O)CCCC(F)(F)C(F)(F)F)[C@H]3[C@@H]1CC[C@@H]2O` (stereo partly specified), the efficacy in [1] was 40.4%. For the same compound, the outcome in assay [2], in [3], in [4], in assay [5], in assay [8] (Channel type: confirmation) and in assay [8] (Channel type: primary) was inactive. Also, the outcome in assay [9] was inactive.
As to `O=C(O)c1cn(C2CC2)c2cc(N3CCNCC3)c(F)cc2c1=O`, in [1], the efficacy was -9.16%. The compound was classed as inactive in assay [2], in assay [3], in assay [4], in assay [6], in [7] and in assay [8] (setting [11]). Also, the outcome in assay [9] was inactive.
For the compound `COC(=O)[C@@H]1CC2=CC(=O)CC[C@]2(C)[C@@]23O[C@@H]2C[C@@]2(C)[C@@H](CC[C@@]24CCC(=O)O4)[C@H]13`, in assay [1], the efficacy was -15.8%. Besides, the result in assay [2], in assay [3], in assay [4], in assay [6], in [7] and in [8] (setting [11]) was inactive. In addition, the outcome in [9] was inactive.
Turning to `CC1(C)S[C@@H]2[C@H](NC(=O)[C@H](N)c3ccccc3)C(=O)N2[C@H]1C(=O)O`, in [1], the efficacy was -14%. Also, the compound was classed as inactive in assay [2], in [3], in [4], in assay [5], in [6] and in [7]. The outcome in assay [8] (setting [11]) and in assay [9] was inactive.
As to `C=C1CC[C@@]2(O)[C@H]3Cc4ccc(O)c5c4[C@@]2(CCN3CC2CC2)[C@H]1O5`, the efficacy in assay [1] was 46.6%. In addition, the outcome in assay [2], in assay [3], in assay [4], in [5], in assay [6] and in assay [7] was inactive. The result in assay [8] (setting [11]) and in assay [9] was inactive.
On to `O=C(O)C1(C(=O)O)CCC1.[NH2-].[NH2-].[Pt+2]`, for which the efficacy in [1] was -21.2%. Besides, the outcome in [2], in [3], in assay [4], in [6], in [7] and in assay [8] (setting [11]) was inactive.
Take `COc1ccc(Cc2nccc3cc(OC)c(OC)cc23)cc1OC`: the efficacy in [1] was 13%. Besides, the result in assay [10], in assay [5], in assay [6], in assay [8] (setting [11]) and in [9] was inactive.
As to `CNCC(O)c1ccc(O)cc1` (stereo unspecified), in assay [1], the efficacy was -23.3%. Also, the call in assay [10], in [5], in assay [6], in [8] (setting [11]) and in assay [9] was inactive.
Turning to `COC(=O)C1=C(C)NC(C)=C(C(=O)OC(C)C)C1c1cccc2nonc12` (stereo unspecified), in assay [1], the efficacy is -20.5%. Besides, the result in assay [3], in [4], in assay [5], in [6], in [7] and in assay [8] (setting [11]) was inactive. Further, the result in assay [9] was inactive.
For `COc1ccccc1N1CCNCC1`, the efficacy in assay [1] is 33.5%. Further, the outcome in assay [10], in assay [5], in [6] and in assay [8] (setting [11]) was inactive.
What is called AC50 is the concentration at which the activity in the assay is half-maximal. With `O=[N+]([O-])c1ccc(O)c2ncccc12`, the efficacy in assay [1] was -18.6%. In addition, the AC50 is 31.6 µM (active) in [10], 28.2 µM (active) in [5] and 28.2 µM (active) in assay [8] (setting [11]). Further, the result in assay [6] was inactive.
In the case of `N[C@@H](Cc1ccc(Oc2cc(I)c(O)c(I)c2)c(I)c1)C(=O)O`, the efficacy in assay [1] is -32%. Moreover, the call in assay [10], in [5], in assay [6], in [8] (setting [11]) and in assay [9] was inactive.
For the compound `CC1(C)NC(=O)N(c2ccc([N+](=O)[O-])c(C(F)(F)F)c2)C1=O`, the efficacy in assay [1] is 16.8%. For the same compound, the compound was called inactive in assay [3], in assay [4], in assay [6], in assay [7], in assay [8] (setting [11]) and in assay [9].
Regarding `Cn1cc[nH]c1=S`, the efficacy in assay [1] was -16%. For the same compound, the compound was classed as inactive in assay [3], in assay [10], in assay [5], in assay [6], in assay [7] and in [8] (setting [11]). Besides, the result in assay [9] was inactive.
Turning to `CCC[C@H](N[C@@H](C)C(=O)N1[C@H](C(=O)O)C[C@@H]2CCCC[C@@H]21)C(=O)OCC`, the efficacy in [1] was -25%. The compound was classed as inactive in assay [3], in assay [10], in assay [5], in [6], in [7] and in assay [8] (setting [11]). Moreover, the result in assay [9] was inactive.
With `NCCc1cc(O)c(O)cc1O`, in assay [1], the efficacy is -42%. In addition, the AC50 in assay [10] is 25.1 µM (active); in assay [8] (setting [11]) it was 39.8 µM (active). Further, the result in [5] and in assay [6] was inactive.
In the case of `CC(=O)[C@H]1CC[C@H]2[C@@H]3CC[C@H]4C[C@](C)(O)CC[C@]4(C)[C@H]3CC[C@]12C`, the efficacy in [1] was 28.4%. Also, the compound was classed as inactive in [10], in assay [5], in assay [6], in assay [8] (setting [11]) and in [9].
`CC/C=C(\C(=O)N[C@@H]1C(=O)N2C(C(=O)OCOC(=O)C(C)(C)C)=C(COC(N)=O)CS[C@H]12)c1csc(N)n1`: in assay [1], the efficacy is 11.1% and -32.9%. In addition, the compound was called inactive in assay [10], in assay [5], in assay [6], in assay [8] (setting [11]) and in assay [9].
Take `NCC(O)c1ccc(O)cc1` (stereo unspecified): the efficacy in assay [1] is -25.6%. In addition, the call in assay [10], in assay [5], in assay [6], in assay [8] (setting [11]) and in [9] was inactive.
For the compound `CCN(CC)CCOC(=O)C(O)(c1ccccc1)c1ccccc1`, the efficacy in [1] was -15.5%. Further, the compound was called inactive in assay [10], in [5], in assay [6], in assay [8] (setting [11]) and in assay [9].
As for `Cc1ccc(S(=O)(=O)NC(=O)NN2CCCCCC2)cc1`, the efficacy in assay [1] is -42.6%. For the same compound, the compound was classed as inactive in assay [3], in [4], in [5], in [6], in assay [8] (setting [11]) and in assay [9].
Regarding `CC(C)=CCOc1c2occc2cc2ccc(=O)oc12`, the efficacy in assay [1] is 19.5%. For the same compound, the AC50 in [10] and in assay [8] (setting [11]) was 25.1 µM (active) in each case. Further, the result in assay [5] and in [6] was inactive.
For `Cc1ncc([N+](=O)[O-])n1CCO`, the efficacy in assay [1] was -56.3%. The compound was classed as inactive in assay [3], in [4], in [5], in [6] and in [8] (setting [11]).
As for `Cc1cccc(C)c1NC(=O)CN1CCCC1=O`, the efficacy in assay [1] is -15.1%. Moreover, the outcome in assay [10], in [5], in assay [6] and in assay [8] (setting [11]) was inactive.
